# ELG1 genotox = qHTS screen for small molecules that induce genotoxicity in human embryonic kidney (HEK293T) cells expressing luciferase-tagged ELG1; Potency, µM (highest dose often 46 µM), without a hit: top-dose activity change, positive = activation, most hits filed as activators; 1.3% of 330,000 active; AID 504466, 2011; HEK293T ELG1-luciferase reporter, luminescence, 16 h; also: % of control where 0% means no effect; nearly all actives have a fitted effect of over 60% in size
#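 After overnight (16 hr) compound treatment at 37 °C, ELG1-luciferase HEK293T cells were lysed with ONE-Glo; luminescence quantified 30 min later at room temperature.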
# SMN2 splice enh = qHTS Assay for Enhancers of SMN2 Splice Variant Expression | Potency, µM (top dose mostly 46.1 µM), for inactives: at the top dose activity change, positive = activation, most hits filed as activators | 2.8% of 210,000 active | HEK293 SMN2-luciferase splicing reporter, luminescence, 30-36 h; also: % of control where 0% means no effect; nearly all actives have a fitted effect of over 55% in size
#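 HEK293 cells carry an SMN2 […]–luciferase reporter in which exon 7 inclusion puts luciferase in frame. Cells were plated 10-12 h before compound addition, then incubated 30-36 h at 37C. ONE-Glo luminescence was read; sodium butyrate at 4.5 mM final served as control.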
# ELG1 repair inh = qHTS screen for small molecules that inhibit ELG1-dependent DNA repair in human embryonic kidney (HEK293T) cells expressing luciferase-tagged ELG1; HEK293T ELG1-luciferase reporter, luminescence, 16 h; DNA damage induced by 5-fluorouridine; Potency, µM (doses to about 46.1 µM), for inactives: at the highest dose activity change, negative = inhibition, usual class: inhibitors; 2.3% of 330,000 active; also: % is scaled to controls: 0 for no effect and ±100 for the full control effect; nearly all actives have a fitted effect of over 55% in size
#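 DMSO vehicle served as the neutral condition. Each well held 2,000 cells given 5-fluorouridine plus compound; after 16 hr at 37 °C/5% CO2, ONE-Glo was added and luciferase measured 30 min later.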
# Rab9 promoter act = qHTS Assay for Rab9 Promoter Activators; 2.8% of 320,000 active; Potency, µM (titrated, usually from 9.22 µM), for the others: top-dose activation, negative = inhibition, usual class: activators; Huh7 Rab9 promoter-luciferase reporter, luminescence, 24 h; also: % of control where 0% means no effect; nearly all actives have a fitted effect of over 60% in size
#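 Quantitative HTS format; Huh7 Rab9-luciferase reporter cells (1500/well) receive compound 2 h post-plating, incubate 24 h at 37 °C, then get luciferase reagent for 10 min before luminescence reading.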
# NPC1 promoter act = qHTS Assay for NPC1 Promoter Activators | 2.4% of 320,000 active | AID 485313, 2010 | Potency, µM (series often up to 9.22 µM), inactives show at the highest dose activation, most hits filed as activators | Huh7 NPC1 promoter luciferase reporter, 24 h; also: % of control where 0% means no effect; nearly all actives have a fitted effect of over 60% in size
#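 Huh7 cells stably carrying NPC1 promoter–luciferase, plated in Opti-MEM with 10% FBS for 2 h, were exposed to compound in DMSO for 24 h at 37 °C; luciferase reagent was added for 10 min and luminescence read.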
# FLuc counter = qHTS profiling assay for firefly luciferase inhibitor/activator using purifed enzyme and Km concentrations of substrates (counterscreen for miR-21 project). purified FLuc, Km substrates, luminescence inhibition. Potency, µM (doses to about 57.5 µM), for the others: at the top dose activity change, negative = inhibition, most hits filed as inhibitors. 6.9% of 360,000 active;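 also: plate controls were vehicle for no effect and reference inhibitor for full effect; nearly all actives have a fitted effect of over 55% in size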
# Target sequence (P08659 whole entry, looked up): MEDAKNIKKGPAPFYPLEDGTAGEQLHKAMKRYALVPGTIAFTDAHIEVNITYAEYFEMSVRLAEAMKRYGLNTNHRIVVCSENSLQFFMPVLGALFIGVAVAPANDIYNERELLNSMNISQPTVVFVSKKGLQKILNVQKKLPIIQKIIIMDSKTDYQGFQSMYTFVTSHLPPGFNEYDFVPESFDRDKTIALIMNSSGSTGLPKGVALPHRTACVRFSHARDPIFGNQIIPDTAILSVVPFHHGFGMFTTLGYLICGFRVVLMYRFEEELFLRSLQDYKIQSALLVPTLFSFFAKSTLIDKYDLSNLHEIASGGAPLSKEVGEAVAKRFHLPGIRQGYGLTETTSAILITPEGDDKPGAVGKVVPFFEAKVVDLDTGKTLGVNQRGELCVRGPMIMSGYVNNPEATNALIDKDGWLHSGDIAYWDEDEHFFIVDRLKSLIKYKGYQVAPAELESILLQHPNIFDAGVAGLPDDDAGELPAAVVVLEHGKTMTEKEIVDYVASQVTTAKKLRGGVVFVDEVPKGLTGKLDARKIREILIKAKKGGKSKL
#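 Purified P. pyralis luciferase (10nM final) with 10uM D-luciferin and 10uM ATP (Km levels) in 50mM Tris acetate pH 7.5, 10mM Mg acetate, 0.01% Tween-20, 0.05% BSA; qHTS 6-point titration, ~60 µM downward; luminescence read.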
# ELG1 FLuc counter = qHTS screen for small molecules that inhibit ELG1-dependent DNA repair: Hit Confirmation in Cell-Based Luciferin Assay; shares compounds with ELG1 repair inh; AID 624247, 2012; Potency, µM (highest dose often 46.1 µM), inactives show top-dose activity change, negative = inhibition, actives largely listed as inhibitors; 3% of 350 active; cell-free firefly luciferase luminescence counter-screen, ViewLux; also: % is scaled to controls: 0 for no effect and ±100 for the full control effect
# ELG1-Luc inh = HTS assay for small molecules that inhibit ELG1-dependent DNA repair in human embryonic kidney (HEK293T) cells expressing luciferase-tagged ELG1: Hit Confirmation | shares compounds with ELG1 repair inh | HEK293T ELG1-luciferase levels, luminescence; cells co-treated with 5-fluorouridine | Potency, µM (doses to about 46.1 µM), for the others: at the highest dose activity change, negative = inhibition, actives largely listed as inhibitors | 68% of 670 active | AID 624248, 2012; also: % is scaled to controls: 0 for no effect and ±100 for the full control effect; nearly all actives have a fitted effect of over 55% in size
# ELG1 MMS Luc = confirmation of human ELG1 repair inhibitors, MMS stimulated | shares compounds with ELG1 repair inh | 53% of 670 active | Potency, µM (titrated, usually from 46.1 µM), inactives show at the highest dose activity change, negative = inhibition, actives largely listed as inhibitors | HEK293T luciferase-tagged ELG1 level, MMS stimulated; also: % is scaled to controls: 0 for no effect and ±100 for the full control effect; nearly all actives have a fitted effect of over 60% in size
# ELG1 5-FU = qHTS screen for small molecules that inhibit ELG1-dependent DNA repair: Hit Confirmation with 5FU Viability | shares compounds with ELG1 repair inh | cell viability with 5-FU, ELG1-dependent repair | Potency, µM (highest dose often 46.1 µM), for the others: top-dose activity change, negative = viability loss, hits mostly cytotoxic | 670 tested, under 10 active;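 also: ELG1-luc HEK293T cells cotreated with 5-fluorouridine at 10 µM final; viability measured 16 h after compound addition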
# ELG1 MMS viab = qHTS screen for small molecules that inhibit ELG1-dependent DNA repair: Hit Confirmation with MMS Viability; shares compounds with ELG1 repair inh; Potency, µM (top dose mostly 46.1 µM), inactives show top-dose activity change, negative = viability loss, most hits filed as cytotoxic; 33% of 670 active; Cell viability with MMS, ELG1-dependent DNA repair;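 also: ELG1-luc HEK293T cells co-treated with 10 µM MMS; viability read 16 h after compound addition; % is scaled to controls: 0 for no effect and ±100 for the full control effect; nearly all actives have a fitted effect of over 60% in size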
# ELG1 unstim viab = qHTS screen for small molecules that inhibit ELG1-dependent DNA repair: Hit Confirmation with Unstimulated Viability Assay; Potency, µM (doses to about 45.9 µM), without a hit: at the highest dose activity change, negative = loss of viability, usual class: cytotoxic; cell viability counter-screen, unstimulated, luminescence; AID 624252, 2012; 8% of 900 active; shares compounds with ELG1 repair inh;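 also: compound exposure lasted 16 hours before reading; % is scaled to controls: 0 for no effect and ±100 for the full control effect; nearly all actives have a fitted effect of over 55% in size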
# FLuc enzyme = qHTS screen for small molecules that inhibit ELG1-dependent DNA repair: Hit Confirmation in Biochemical Luciferin Assay; shares compounds with ELG1 repair inh; Potency, µM (series often up to 57.5 µM), for the others: at the top dose activity, negative = inhibition, most hits filed as inhibitors; 10% of 350 active; purified firefly luciferase, luminescence counter-screen; also: % is scaled to controls: 0 for no effect and ±100 for the full control effect
# Starred values were filed as active, the others as inactive; u = inconclusive; x = no result given; [ ] = another dose, or the depositor's remark. An excerpt weighted towards active compounds, which were near 9.2% of everything screened. Calls follow the shape of the dose curve; as a rule, active = well fitted curve in the direction sought with a large enough effect; inconclusive = small, poorly fitted or top-dose-only effect, or another doubt; inactive = no such curve, though single readings can be large; an effect the other way counts as inactive or inconclusive. Potency is read from the fitted curve at half-maximal effect.
SMILES,ELG1 genotox,SMN2 splice enh,ELG1 repair inh,Rab9 promoter act,NPC1 promoter act,FLuc counter,ELG1-Luc inh,ELG1 MMS Luc,ELG1 5-FU,ELG1 MMS viab,ELG1 unstim viab,others
CCN(Cc1ccncc1)C(=O)c1cc(COc2ccc(C)c(C)c2)on1,-0.9%,x,-1.9%,5.4%,-3.4%,-17.4%,x,x,x,x,x,
Cc1ccc(C)c(S(=O)(=O)N2CCN(C(=O)c3ccc(N4CCCC4)c([N+](=O)[O-])c3)CC2)c1,-10.7%,x,20.6µM*,0.5%,-3.8%,-0.8%,x,x,x,x,x,
O=C1CCCC(=NNC(=O)c2cc3ccccc3cc2O)C1,u,x,u,x,x,x,x,x,x,x,-13.6%,
Cc1ccc(C(C(=O)NCc2ccccc2)N(Cc2cccs2)C(=O)c2ccc3c(c2)OCCO3)cc1 (configuration not stated),-7.5%,-29.6%,2.91µM*,-0.2%,0.7%,2.5%,7.92µM*,7.92µM*,-10.0%,u,u,ELG1 FLuc counter=-4.3%;FLuc enzyme=-2.9%
CCN(CC(=O)Nc1c(F)cccc1F)C(=O)/C=C/c1cn(Cc2ccccc2)nc1-c1cccnc1,-3.4%,x,u,1.6%,-0.9%,0.0%,x,x,x,x,x,
O=C(CNc1cc(S(=O)(=O)N2CCOCC2)ccc1N1CCCC1)NCc1ccco1,-4.5%,-3.9%,-14.8%,-3.3%,-5.0%,-0.1%,x,x,x,x,x,
CCCCn1c(N)c(-c2nc3ccccc3o2)c2c([N+](=O)[O-])nn(CC)c(=O)c21,6.9%,-8.2%,2.06µM*,-3.4%,-5.1%,-0.4%,0.996µM*,15.6%,u,-0.8%,-6.2%,
O=C(O)/C=C\C(=O)Nc1ccc(OC(F)F)cc1,0.7%,0.9%,1.9%,-5.9%,-2.2%,u,x,x,x,x,x,
Cc1cccc(C(=O)OCC(=O)N2CCCCCC2)c1O,u,x,u,3.16µM*,3.16µM*,x,x,x,x,x,u,
CCc1ccc(Nc2nnc(-c3cc4cc(OC)ccc4oc3=O)s2)cc1,x,x,x,x,x,-3.7%,x,x,x,x,x,
COc1ccc(-c2cc3nc(C)c(CCC(=O)N4CCN(c5cccc(Cl)c5)CC4)c(C)n3n2)c(OC)c1,x,1.4%,x,x,x,-6.3%,x,x,x,x,x,
Cn1cnc(Sc2ncnc3nc[nH]c23)c1[N+](=O)[O-],3.1%,x,u,3.2%,0.8%,-14.2%,u,u,-0.6%,-1.5%,15.8µM*,ELG1 FLuc counter=0.0%;FLuc enzyme=3.7%
O=C(Cc1ccc(OCCCc2ccccc2)cc1)NO,x,x,x,x,x,x,x,x,x,x,-1.3%,
O=C(CSc1nn(-c2ccccc2)c(=S)s1)Nn1cnnc1,0.1%,-8.6%,4.6%,-8.7%,-3.9%,-0.8%,x,x,x,x,x,
CC(C)(C)[C@@H]1COC(=O)[C@H](Cc2ccc(F)cc2)CC/C=C\C[C@@H](CC(=O)N(CCO)Cc2ccccc2)C(=O)N1,-4.7%,x,-7.2%,x,x,x,x,x,x,x,x,
CCCCCCCCn1c2c(c(=N)c3ccccc31)CCC2,0.9%,x,6.3%,-3.1%,-3.6%,-1.2%,x,x,x,x,x,
COC(=O)c1sc(-c2cccs2)cc1NC(=O)/C=C/C(=O)O,-5.2%,x,2.2%,-0.5%,-1.2%,-18.8%,x,x,x,x,x,
COc1ccc(NC(=O)c2sc3nc(N4CCOCC4)c4c(c3c2N)CC(C)(C)OC4)cc1,18.6%,x,0.411µM*,-0.1%,-4.1%,4.0%,0.354µM*,15.3%,u,-6.5%,-0.5%,ELG1 FLuc counter=3.9%;FLuc enzyme=-9.1%
COc1ccc(OCCOC(=O)Nc2ccccc2)cc1,0.4%,x,-6.1%,-4.4%,0.6%,-11.3%,x,x,x,x,x,
CN(C)c1ccc(/C=C/c2ccnc3ccc(F)cc23)cc1,x,x,x,x,x,x,x,x,x,x,-14.4%,ELG1 FLuc counter=-8.5%;FLuc enzyme=0.184µM*
O=C(Nc1ccc(NC(=O)c2ccc([N+](=O)[O-])cc2[N+](=O)[O-])cc1)c1ccco1,14.9%,x,u,18.5%,1.1%,2.4%,x,x,x,x,x,
COc1ccc(Cl)cc1NC(=O)C(C)OC(=O)c1ccc(NS(=O)(=O)c2ccc3[nH]c(=O)[nH]c3c2)cc1 (configuration not stated),1.5%,-2.7%[1.84 µM],2.91µM*,1.1%,-1.7%,1.3%,2.81µM*,3.0%,u,-2.4%,-4.9%,
CCN(C[C@H]1N[C@@](CC)(C(=O)OC)[C@H]2C(=O)N(Cc3ccccc3)C(=O)[C@@H]12)C(=O)c1ccc(C(C)(C)C)cc1,-11.0%,x,3.66µM*,x,x,x,u,7.05µM*,-1.0%,u,25µM*,
CCc1ccc(C2c3[nH]c4ccccc4c3CCN2C(=O)c2cc(C)nn2C)cc1 (configuration not stated),-5.5%,x,u,-0.1%,-2.0%,-1.2%,11.2µM*,19.9µM*,u,u,u,
